# Experimental data as given in ChEMBL document CHEMBL2218924, “A broad activity screen in support of a chemogenomic map for kinase signalling research and drug discovery” (Biochem J, 2013).
# Tests used:
# [1] = target: Mast/stem cell growth factor receptor Kit (Homo sapiens) (UniProt P10721); conditions: at 1 µM
# [2] = target: Mast/stem cell growth factor receptor Kit (Homo sapiens) (UniProt P10721); conditions: at 10 µM
# [3] = target: Proto-oncogene tyrosine-protein kinase Src (Homo sapiens) (UniProt P12931); conditions: at 1 µM
# [4] = target: Proto-oncogene tyrosine-protein kinase Src (Homo sapiens) (UniProt P12931); conditions: at 10 µM
# [5] = target: T1, Eukaryotic elongation factor 2 kinase (Homo sapiens) (UniProt O00418); conditions: at 1 µM
# T1 sequence (whole entry): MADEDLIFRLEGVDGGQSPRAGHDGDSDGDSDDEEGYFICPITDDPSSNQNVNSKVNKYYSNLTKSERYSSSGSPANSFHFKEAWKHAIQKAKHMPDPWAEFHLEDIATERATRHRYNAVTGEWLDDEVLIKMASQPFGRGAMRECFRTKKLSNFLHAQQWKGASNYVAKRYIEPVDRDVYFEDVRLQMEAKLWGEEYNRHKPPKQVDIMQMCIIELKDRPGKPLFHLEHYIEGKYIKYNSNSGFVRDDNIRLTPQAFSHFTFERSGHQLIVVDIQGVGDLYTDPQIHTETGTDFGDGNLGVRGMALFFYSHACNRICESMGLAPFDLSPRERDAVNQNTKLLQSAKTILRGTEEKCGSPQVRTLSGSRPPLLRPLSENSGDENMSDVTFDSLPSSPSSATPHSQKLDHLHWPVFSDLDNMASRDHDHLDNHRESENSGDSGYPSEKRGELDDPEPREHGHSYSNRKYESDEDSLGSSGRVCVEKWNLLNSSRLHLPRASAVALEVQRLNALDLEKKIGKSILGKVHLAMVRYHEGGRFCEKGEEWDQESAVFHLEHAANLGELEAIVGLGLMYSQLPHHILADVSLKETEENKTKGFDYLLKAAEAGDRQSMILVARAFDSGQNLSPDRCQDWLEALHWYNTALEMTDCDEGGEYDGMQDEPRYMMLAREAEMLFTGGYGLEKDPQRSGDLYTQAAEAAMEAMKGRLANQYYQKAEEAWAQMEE
# [6] = target: T1, Eukaryotic elongation factor 2 kinase (Homo sapiens); conditions: at 10 µM
# [7] = target: Serine/threonine-protein kinase mTOR (Homo sapiens) (UniProt P42345); conditions: at 1 µM
# [8] = target: Serine/threonine-protein kinase mTOR (Homo sapiens) (UniProt P42345); conditions: at 10 µM
# [9] = target: Serine/threonine-protein kinase mTOR (Homo sapiens) (UniProt P42345); conditions: at 1 µM; remark: listed apart in the source
# [10] = target: Serine/threonine-protein kinase mTOR (Homo sapiens) (UniProt P42345); conditions: at 10 µM; remark: listed apart in the source
# Proto-oncogene tyrosine-protein kinase Src (Homo sapiens), sequence (P12931 2-536 limits assumed): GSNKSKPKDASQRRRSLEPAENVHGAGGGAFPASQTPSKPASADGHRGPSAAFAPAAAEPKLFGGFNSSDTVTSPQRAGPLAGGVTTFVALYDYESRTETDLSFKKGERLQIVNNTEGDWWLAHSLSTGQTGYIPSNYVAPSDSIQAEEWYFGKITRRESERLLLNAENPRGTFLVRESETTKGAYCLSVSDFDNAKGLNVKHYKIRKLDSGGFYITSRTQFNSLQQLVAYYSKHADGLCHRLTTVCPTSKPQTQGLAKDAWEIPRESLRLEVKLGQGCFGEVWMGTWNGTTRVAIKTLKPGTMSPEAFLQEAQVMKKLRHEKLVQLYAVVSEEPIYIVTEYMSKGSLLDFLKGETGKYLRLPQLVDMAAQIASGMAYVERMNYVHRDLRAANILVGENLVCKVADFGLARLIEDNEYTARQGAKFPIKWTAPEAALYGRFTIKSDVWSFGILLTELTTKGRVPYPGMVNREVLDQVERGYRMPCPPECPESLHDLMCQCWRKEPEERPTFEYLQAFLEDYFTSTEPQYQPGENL
# Mast/stem cell growth factor receptor Kit (Homo sapiens), sequence (P10721 whole entry): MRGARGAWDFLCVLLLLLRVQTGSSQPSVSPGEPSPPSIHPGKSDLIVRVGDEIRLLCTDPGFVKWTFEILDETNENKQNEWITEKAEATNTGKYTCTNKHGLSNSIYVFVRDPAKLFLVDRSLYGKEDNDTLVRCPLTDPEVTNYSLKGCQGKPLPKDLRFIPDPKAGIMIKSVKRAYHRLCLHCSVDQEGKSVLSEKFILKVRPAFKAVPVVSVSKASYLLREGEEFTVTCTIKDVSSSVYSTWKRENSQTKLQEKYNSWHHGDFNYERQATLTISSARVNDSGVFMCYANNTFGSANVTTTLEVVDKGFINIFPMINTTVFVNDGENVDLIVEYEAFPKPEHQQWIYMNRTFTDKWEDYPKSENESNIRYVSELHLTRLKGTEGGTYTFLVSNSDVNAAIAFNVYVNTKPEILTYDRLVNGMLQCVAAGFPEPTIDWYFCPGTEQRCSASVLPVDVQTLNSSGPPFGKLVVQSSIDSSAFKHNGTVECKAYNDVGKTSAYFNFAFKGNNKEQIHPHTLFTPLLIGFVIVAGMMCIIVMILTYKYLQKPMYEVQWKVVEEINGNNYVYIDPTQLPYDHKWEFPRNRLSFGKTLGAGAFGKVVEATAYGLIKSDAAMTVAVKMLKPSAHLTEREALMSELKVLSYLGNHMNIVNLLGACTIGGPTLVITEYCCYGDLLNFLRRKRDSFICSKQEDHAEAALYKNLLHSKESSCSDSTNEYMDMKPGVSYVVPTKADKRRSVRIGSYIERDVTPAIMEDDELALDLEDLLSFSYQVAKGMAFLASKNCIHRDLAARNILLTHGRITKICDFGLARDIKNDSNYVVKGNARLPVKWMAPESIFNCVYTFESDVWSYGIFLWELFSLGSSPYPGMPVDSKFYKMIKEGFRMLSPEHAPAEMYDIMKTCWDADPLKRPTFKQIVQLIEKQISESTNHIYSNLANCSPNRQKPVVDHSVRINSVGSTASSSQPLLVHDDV
compound,measurement,setting,value
COc1cc2ncnc(Nc3ccc(Oc4ccccc4)cc3)c2cc1OC,residual activity,[1],109%
same,residual activity,[2],60%
same,residual activity,[3],36%
same,residual activity,[4],24%
same,residual activity,[5],92% (inactive)
same,residual activity,[6],132%
same,residual activity,[7],90%
same,residual activity,[8],95%
same,residual activity,[9],80%
same,residual activity,[10],95%
CO[C@H]1C[C@@H]2CC[C@@H](C)[C@@](O)(O2)C(=O)C(=O)N2CCCC[C@H]2C(=O)O[C@H]([C@H](C)C[C@@H]2CC[C@@H](O)[C@H](OC)C2)CC(=O)[C@H](C)/C=C(\C)[C@@H](O)[C@@H](OC)C(=O)[C@H](C)C[C@H](C)/C=C/C=C/C=C/1C,residual activity,[1],110%
same,residual activity,[2],101%
same,residual activity,[3],89%
same,residual activity,[4],95%
same,residual activity,[7],57%
same,residual activity,[8],51%
same,residual activity,[9],-17%
same,residual activity,[10],4%
Cc1nc(-c2ccccc2)c(-c2ccncc2)o1,residual activity,[1],124%
same,residual activity,[2],98%
same,residual activity,[3],113%
same,residual activity,[4],81%
same,residual activity,[7],109%
same,residual activity,[8],103%
same,residual activity,[9],116%
same,residual activity,[10],94%
C[C@@H](N)[C@H]1CC[C@H](C(=O)Nc2ccncc2)CC1,residual activity,[1],107%
same,residual activity,[2],106%
same,residual activity,[3],100%
same,residual activity,[4],103%
same,residual activity,[5],96% (inactive)
same,residual activity,[7],105%
same,residual activity,[8],99%
same,residual activity,[9],109%
same,residual activity,[10],117%
COc1cc2ncc(-c3ccccc3)nc2cc1OC,residual activity,[1],84%
same,residual activity,[2],24%
same,residual activity,[3],88%
same,residual activity,[4],95%
CO[C@H]1[C@@H](OC)C[C@H](C)[C@@H](OC)C2=CC(=O)C=C(NC(=O)/C(C)=C/C=C/[C@H](OC)[C@@H](OC(N)=O)/C(C)=C/[C@@H]1C)C2=O,residual activity,[1],104%
same,residual activity,[2],98%
same,residual activity,[3],101%
same,residual activity,[4],92%
same,residual activity,[7],95%
same,residual activity,[8],103%
same,residual activity,[9],77%
same,residual activity,[10],89%
O=C1NC(=O)/C(=C/c2ccc3c(c2)OC(F)(F)O3)S1,residual activity,[1],116%
same,residual activity,[2],102%
same,residual activity,[3],91%
same,residual activity,[4],106%
same,residual activity,[5],85% (inactive)
same,residual activity,[6],104%
same,residual activity,[7],82%
same,residual activity,[8],90%
same,residual activity,[9],106%
same,residual activity,[10],104%
Oc1ccc(Nc2nc(-c3ccc(Cl)cc3)cs2)cc1,residual activity,[1],110%
same,residual activity,[2],76%
same,residual activity,[3],116%
same,residual activity,[4],93%
same,residual activity,[7],102%
same,residual activity,[8],83%
same,residual activity,[9],103%
same,residual activity,[10],106%
O=C1Nc2cc(Br)ccc2/C1=C1/Nc2ccccc2/C1=N\O,residual activity,[1],18%
same,residual activity,[2],21%
same,residual activity,[3],2%
same,residual activity,[4],3%
same,residual activity,[5],94% (inactive)
same,residual activity,[6],89%
same,residual activity,[7],76%
same,residual activity,[8],76%
same,residual activity,[9],119%
same,residual activity,[10],82%
CC(C)n1cnc2c(NCc3ccccc3)nc(NCCCO)nc21,residual activity,[1],111%
same,residual activity,[2],98%
same,residual activity,[3],100%
same,residual activity,[4],86%
same,residual activity,[5],108% (inactive)
same,residual activity,[6],98%
same,residual activity,[7],109%
same,residual activity,[8],114%
same,residual activity,[9],116%
same,residual activity,[10],104%
O=[N+]([O-])c1ccc(-c2nc(-c3ccc(F)cc3)c(-c3ccncc3)[nH]2)cc1,residual activity,[1],123%
same,residual activity,[2],110%
same,residual activity,[3],113%
same,residual activity,[4],90%
same,residual activity,[5],108% (inactive)
same,residual activity,[6],94%
same,residual activity,[7],110%
same,residual activity,[8],112%
same,residual activity,[9],126%
same,residual activity,[10],71%
Nc1n[nH]c2nnc(-c3c(-c4ccccc4)nn4ccccc34)cc12,residual activity,[1],95%
same,residual activity,[2],108%
same,residual activity,[3],103%
same,residual activity,[4],77%
same,residual activity,[7],113%
same,residual activity,[8],97%
same,residual activity,[9],129%
same,residual activity,[10],87%
O=C(Nc1cccc(Nc2cc(Nc3cccc(C(F)(F)F)c3)ncn2)c1)C1CC1,residual activity,[1],106%
same,residual activity,[2],100%
same,residual activity,[3],110%
same,residual activity,[4],64%
same,residual activity,[7],105%
same,residual activity,[8],105%
same,residual activity,[9],104%
same,residual activity,[10],102%
COc1ccc(CNc2nc(N(CCO)CCO)nc3c2ncn3C(C)C)cc1,residual activity,[1],91%
same,residual activity,[2],66%
same,residual activity,[3],104%
same,residual activity,[4],82%
same,residual activity,[5],106% (inactive)
same,residual activity,[6],101%
same,residual activity,[7],106%
same,residual activity,[8],97%
same,residual activity,[9],128%
same,residual activity,[10],99%
O=C1Nc2ccc(Br)cc2/C1=C\c1cc2c([nH]1)CCCC2,residual activity,[1],66%
same,residual activity,[2],43%
same,residual activity,[3],73%
same,residual activity,[4],99%
same,residual activity,[7],116%
same,residual activity,[8],104%
same,residual activity,[9],110%
same,residual activity,[10],103%
CC(=O)O/N=C1\C(=C2\C(=O)Nc3cc(Br)ccc32)Nc2ccccc21,residual activity,[1],97%
same,residual activity,[2],32%
same,residual activity,[3],22%
same,residual activity,[4],8%
same,residual activity,[7],96%
same,residual activity,[8],94%
same,residual activity,[9],105%
same,residual activity,[10],84%
O=C(Nc1cccc(Nc2nccc(Nc3cccc(C(F)(F)F)c3)n2)c1)C1CC1,residual activity,[1],94%
same,residual activity,[2],46%
same,residual activity,[3],56%
same,residual activity,[4],12%
same,residual activity,[5],93% (inactive)
same,residual activity,[6],101%
same,residual activity,[7],79%
same,residual activity,[8],83%
same,residual activity,[9],71%
same,residual activity,[10],84%
O=C1NC(=O)c2c1c1c3ccccc3[nH]c1c1[nH]c3cc(Br)ccc3c21,residual activity,[1],107%
same,residual activity,[2],94%
same,residual activity,[3],117%
same,residual activity,[4],93%
same,residual activity,[7],117%
same,residual activity,[8],106%
same,residual activity,[9],76%
same,residual activity,[10],113%
N#C/C(=C(\N)Sc1ccc(N)cc1)c1ccccc1C(F)(F)F,residual activity,[1],115%
same,residual activity,[2],105%
same,residual activity,[3],125%
same,residual activity,[4],91%
same,residual activity,[7],87%
same,residual activity,[8],63%
same,residual activity,[9],118%
same,residual activity,[10],79%
O=Nc1c(-c2c(O)[nH]c3ccccc23)[nH]c2ccccc12,residual activity,[1],20%
same,residual activity,[2],2%
same,residual activity,[3],35%
same,residual activity,[4],5%
same,residual activity,[5],109% (inactive)
same,residual activity,[6],93%
same,residual activity,[7],100%
same,residual activity,[8],98%
same,residual activity,[9],117%
same,residual activity,[10],89%
Oc1ccc(-c2nc(-c3ccc(F)cc3)c(-c3ccncc3)[nH]2)cc1,residual activity,[1],122%
same,residual activity,[2],107%
same,residual activity,[3],108%
same,residual activity,[4],45%
same,residual activity,[7],98%
same,residual activity,[8],90%
same,residual activity,[9],123%
same,residual activity,[10],90%
CO[C@@H]1[C@H](N(C)C(=O)c2ccccc2)C[C@H]2O[C@]1(C)n1c3ccccc3c3c4c(c5c6ccccc6n2c5c31)C(=O)NC4,residual activity,[1],65%
same,residual activity,[2],39%
same,residual activity,[3],40%
same,residual activity,[4],24%
same,residual activity,[7],95%
same,residual activity,[8],103%
same,residual activity,[9],107%
same,residual activity,[10],83%
COc1cc2ncnc(Nc3ccc(O)c(Br)c3)c2cc1OC,residual activity,[1],102%
same,residual activity,[2],103%
same,residual activity,[3],54%
same,residual activity,[4],18%
same,residual activity,[7],106%
same,residual activity,[8],111%
same,residual activity,[9],96%
same,residual activity,[10],101%
Oc1n[nH]c2nnc(-c3c(-c4ccccc4)nn4ccccc34)cc12,residual activity,[1],94%
same,residual activity,[2],104%
same,residual activity,[3],95%
same,residual activity,[4],87%
same,residual activity,[7],97%
same,residual activity,[8],76%
same,residual activity,[9],102%
same,residual activity,[10],76%
Cc1cc2ncc(-c3ccccc3)nc2cc1C,residual activity,[1],86%
same,residual activity,[2],70%
same,residual activity,[3],83%
same,residual activity,[4],99%
same,residual activity,[7],93%
same,residual activity,[8],100%
same,residual activity,[9],70%
same,residual activity,[10],83%
Nc1nc(Nc2ccc(S(N)(=O)=O)cc2)nn1C(=S)Nc1c(F)cccc1F,residual activity,[1],100%
same,residual activity,[2],66%
same,residual activity,[3],23%
same,residual activity,[4],1%
same,residual activity,[7],108%
same,residual activity,[8],89%
same,residual activity,[9],128%
same,residual activity,[10],94%
CCN(CC)CCCCN1c2ccccc2Oc2ccc(Cl)cc21,residual activity,[1],121%
same,residual activity,[2],107%
same,residual activity,[3],81%
same,residual activity,[4],109%
same,residual activity,[5],104% (inactive)
same,residual activity,[6],131%
same,residual activity,[7],110%
same,residual activity,[8],110%
same,residual activity,[9],70%
same,residual activity,[10],98%
O=C1NC(=O)/C(=C\c2ccc3nccnc3c2)S1,residual activity,[1],106%
same,residual activity,[2],102%
same,residual activity,[3],86%
same,residual activity,[4],103%
same,residual activity,[5],99% (inactive)
same,residual activity,[6],91%
same,residual activity,[7],46%
same,residual activity,[8],51%
same,residual activity,[9],90%
same,residual activity,[10],36%
NC(=O)c1ccc2[nH]c(-c3ccc(Oc4ccc(Cl)cc4)cc3)nc2c1,residual activity,[1],106%
same,residual activity,[2],90%
same,residual activity,[3],108%
same,residual activity,[4],92%
same,residual activity,[5],89% (inactive)
same,residual activity,[6],140%
same,residual activity,[7],123%
same,residual activity,[8],96%
same,residual activity,[9],113%
same,residual activity,[10],110%
Oc1c2ccccc2c2c3c(cccc13)N=N2,residual activity,[1],91%
same,residual activity,[2],30%
same,residual activity,[3],89%
same,residual activity,[4],64%
same,residual activity,[6],92%
same,residual activity,[7],104%
same,residual activity,[8],77%
same,residual activity,[10],84%
CCC(=O)Nc1ccc2ncnc(Nc3cccc(Br)c3)c2c1,residual activity,[1],109%
same,residual activity,[2],103%
same,residual activity,[3],88%
same,residual activity,[4],89%
same,residual activity,[5],94% (inactive)
same,residual activity,[6],107%
same,residual activity,[7],106%
same,residual activity,[8],104%
same,residual activity,[9],123%
same,residual activity,[10],101%
